Holding throughout (experiment): PBM; 200 nM protein, PBS
Common to all, as to settings: dsDNA, one strand shown

For assay [1], the target named is HOXB9 (Homo sapiens, UniProt P17482 171-250, T197M).
The target in assay [2] is HOXC9 (Homo sapiens, UniProt P31274 178-260, K195R).
Assay [3] concerns the target HOXB9 (Homo sapiens, UniProt P17482 171-250).
Assay [4] deals with HOXC9 (Homo sapiens, UniProt P31274 178-260).
The target of assay [5] is HOXC9 (Homo sapiens, UniProt P31274 178-260, R193K).
Chain of HOXC9 (Homo sapiens, UniProt P31274 178-260, R193K) (P31274 178-260 R193K): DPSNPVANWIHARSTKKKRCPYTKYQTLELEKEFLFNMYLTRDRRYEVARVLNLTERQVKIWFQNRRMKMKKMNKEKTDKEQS
Assay [6] addresses HOXB9 (Homo sapiens, UniProt P17482 171-250, R186Q).
Assay [7] addresses HOXC9 (Homo sapiens, UniProt P31274 178-260, R222W).
The target in assay [8] is T1, PAX4 (Homo sapiens, UniProt O43316 9-242, R200K).
T1 sequence: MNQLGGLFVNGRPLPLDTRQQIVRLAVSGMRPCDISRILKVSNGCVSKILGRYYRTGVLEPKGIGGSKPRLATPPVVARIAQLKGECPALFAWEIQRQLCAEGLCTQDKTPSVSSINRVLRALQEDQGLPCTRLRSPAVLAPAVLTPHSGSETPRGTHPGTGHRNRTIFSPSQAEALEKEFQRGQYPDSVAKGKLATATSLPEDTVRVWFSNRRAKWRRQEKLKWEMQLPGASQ

In assay [9] the target is PRRX1 (Homo sapiens, UniProt P54821 80-166, F113S).
Chain of PRRX1 (Homo sapiens, UniProt P54821 80-166, F113S) (P54821 80-166 F113S): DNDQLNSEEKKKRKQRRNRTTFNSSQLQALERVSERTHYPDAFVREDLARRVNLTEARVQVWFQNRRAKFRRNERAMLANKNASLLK
In assay [10] the target is HOXB6 (Homo sapiens, UniProt P17509 132-218, K202E).
Chain of HOXB6 (Homo sapiens, UniProt P17509 132-218, K202E) (P17509 132-218 K202E): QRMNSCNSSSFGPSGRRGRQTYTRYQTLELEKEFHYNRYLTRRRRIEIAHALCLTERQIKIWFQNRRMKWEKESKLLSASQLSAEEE
Assay [11] deals with ALX3 (Homo sapiens, UniProt O95076 139-225, N203Q).
Chain of ALX3 (Homo sapiens, UniProt O95076 139-225, N203Q) (O95076 139-225 N203Q): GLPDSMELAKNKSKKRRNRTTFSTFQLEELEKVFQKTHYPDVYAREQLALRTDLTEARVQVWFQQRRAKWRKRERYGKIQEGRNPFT
Assay [12] deals with T2, PAX4 (Homo sapiens, UniProt O43316 9-242, F177V).
T2 sequence: T1 sequence with F169V, K192R

Assay [13] addresses T3, PAX4 (Homo sapiens, UniProt O43316 9-242, F177Y).
T3 sequence: T1 sequence with F169Y, K192R

In assay [14] the target is T4, PAX4 (Homo sapiens, UniProt O43316 9-242, R227W).
T4 sequence: T1 sequence with K192R, R219W

The target of assay [15] is ALX3 (Homo sapiens, UniProt O95076 139-225, N203S).
Chain of ALX3 (Homo sapiens, UniProt O95076 139-225, N203S) (O95076 139-225 N203S): as the sequence (O95076 139-225 N203Q) above, with Q65S counted along it
In assay [16] the target is HOXC10 (Homo sapiens, UniProt Q9NYD6 254-340).
Chain of HOXC10 (Homo sapiens, UniProt Q9NYD6 254-340) (Q9NYD6 254-340): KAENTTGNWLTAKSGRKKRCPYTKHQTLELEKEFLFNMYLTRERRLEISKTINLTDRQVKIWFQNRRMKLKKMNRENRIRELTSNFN
The target in assay [17] is MSX2 (Homo sapiens, UniProt P35548 130-214, R199I).
Chain of MSX2 (Homo sapiens, UniProt P35548 130-214, R199I) (P35548 130-214 R199I): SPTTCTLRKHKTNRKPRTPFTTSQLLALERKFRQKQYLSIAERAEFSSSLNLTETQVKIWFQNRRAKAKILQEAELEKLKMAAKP
Assay [18] has as its target HOXC10 (Homo sapiens, UniProt Q9NYD6 254-340, K271E).
Assay [19] concerns the target MSX2 (Homo sapiens, UniProt P35548 130-214).
Assay [20] addresses ALX3 (Homo sapiens, UniProt O95076 139-225).
Assay [21] addresses ALX3 (Homo sapiens, UniProt O95076 139-225, L168Q).
The target of assay [22] is ALX3 (Homo sapiens, UniProt O95076 139-225, L168V).
Chain of ALX3 (Homo sapiens, UniProt O95076 139-225, L168V) (O95076 139-225 L168V): as the sequence (O95076 139-225 N203Q) above, with L30V, Q65N counted along it
The target in assay [23] is MSX2 (Homo sapiens, UniProt P35548 130-214, F161Y).
Chain of MSX2 (Homo sapiens, UniProt P35548 130-214, F161Y) (P35548 130-214 F161Y): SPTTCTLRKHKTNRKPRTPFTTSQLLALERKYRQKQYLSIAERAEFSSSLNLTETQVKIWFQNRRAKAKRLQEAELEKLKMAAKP
In assay [24] the target is PRRX1 (Homo sapiens, UniProt P54821 80-166).
Chain of PRRX1 (Homo sapiens, UniProt P54821 80-166) (P54821 80-166): as the sequence (P54821 80-166 F113S) above, with S34F counted along it
The target in assay [25] is HOXD13 (Homo sapiens, UniProt P35453 263-343, T313R).
Chain of HOXD13 (Homo sapiens, UniProt P35453 263-343, T313R) (P35453 263-343 T313R): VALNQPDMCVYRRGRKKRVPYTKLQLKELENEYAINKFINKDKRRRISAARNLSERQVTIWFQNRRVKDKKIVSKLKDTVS
Assay [26] has as its target HOXD13 (Homo sapiens, UniProt P35453 263-343).
The target in assay [27] is HOXD13 (Homo sapiens, UniProt P35453 263-343, T313A).
Chain of HOXD13 (Homo sapiens, UniProt P35453 263-343, T313A) (P35453 263-343 T313A): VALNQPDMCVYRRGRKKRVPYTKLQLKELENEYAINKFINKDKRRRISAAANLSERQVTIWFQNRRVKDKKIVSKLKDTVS
For assay [28], the target named is HOXB6 (Homo sapiens, UniProt P17509 132-218).
Chain of HOXB6 (Homo sapiens, UniProt P17509 132-218) (P17509 132-218): as the sequence (P17509 132-218 K202E) above, with E71K counted along it
The target in assay [29] is ALX1 (Homo sapiens, UniProt Q15699 118-204, L144V).
Chain of ALX1 (Homo sapiens, UniProt Q15699 118-204, L144V) (Q15699 118-204 L144V): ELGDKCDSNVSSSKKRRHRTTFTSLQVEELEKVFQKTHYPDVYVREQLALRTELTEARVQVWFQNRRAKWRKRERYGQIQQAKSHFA
For assay [30], the target named is ALX1 (Homo sapiens, UniProt Q15699 118-204, L144R).
Chain of ALX1 (Homo sapiens, UniProt Q15699 118-204, L144R) (Q15699 118-204 L144R): as the sequence (Q15699 118-204 L144V) above, with V27R counted along it
The target of assay [31] is ALX1 (Homo sapiens, UniProt Q15699 118-204).
Chain of ALX1 (Homo sapiens, UniProt Q15699 118-204) (Q15699 118-204): as the sequence (Q15699 118-204 L144V) above, with V27L counted along it

Changes are numbered by the printed parent chain.

Chain of HOXC9 (Homo sapiens, UniProt P31274 178-260, K195R) (P31274 178-260 K195R): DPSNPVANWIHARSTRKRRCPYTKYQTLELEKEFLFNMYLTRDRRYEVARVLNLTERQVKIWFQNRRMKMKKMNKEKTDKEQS
Chain of MSX2 (Homo sapiens, UniProt P35548 130-214) (P35548 130-214): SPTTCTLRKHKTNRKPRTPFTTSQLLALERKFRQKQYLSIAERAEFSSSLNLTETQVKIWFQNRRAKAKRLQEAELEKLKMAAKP
Chain of HOXB9 (Homo sapiens, UniProt P17482 171-250, R186Q) (P17482 171-250 R186Q): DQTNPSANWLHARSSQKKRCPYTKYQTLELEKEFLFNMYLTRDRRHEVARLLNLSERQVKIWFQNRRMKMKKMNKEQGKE
Chain of HOXC9 (Homo sapiens, UniProt P31274 178-260, R222W) (P31274 178-260 R222W): as the sequence (P31274 178-260 R193K) above, with K16R, R45W counted along it
Chain of HOXB9 (Homo sapiens, UniProt P17482 171-250, T197M) (P17482 171-250 T197M): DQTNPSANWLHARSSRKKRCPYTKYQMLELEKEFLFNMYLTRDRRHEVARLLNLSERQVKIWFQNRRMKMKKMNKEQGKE
Chain of HOXC9 (Homo sapiens, UniProt P31274 178-260) (P31274 178-260): as the sequence (P31274 178-260 R193K) above, with K16R counted along it
Chain of HOXB9 (Homo sapiens, UniProt P17482 171-250) (P17482 171-250): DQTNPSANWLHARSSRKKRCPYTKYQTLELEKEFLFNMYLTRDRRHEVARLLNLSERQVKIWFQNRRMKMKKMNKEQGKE
Chain of HOXC10 (Homo sapiens, UniProt Q9NYD6 254-340, K271E) (Q9NYD6 254-340 K271E): as the sequence (Q9NYD6 254-340) above, with K18E counted along it
Chain of HOXD13 (Homo sapiens, UniProt P35453 263-343) (P35453 263-343): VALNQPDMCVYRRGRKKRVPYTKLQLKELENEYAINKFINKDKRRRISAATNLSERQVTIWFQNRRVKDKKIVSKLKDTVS
Chain of ALX3 (Homo sapiens, UniProt O95076 139-225) (O95076 139-225): as the sequence (O95076 139-225 N203Q) above, with Q65N counted along it
Chain of ALX3 (Homo sapiens, UniProt O95076 139-225, L168Q) (O95076 139-225 L168Q): as the sequence (O95076 139-225 N203Q) above, with L30Q, Q65N counted along it

On to ATAAAATG, for which the binding signal in assay [1] is 9.81 upbm affinity estimate (log intensity, higher = more binding, comparable within an allelic series); in assay [2], 12.5 upbm affinity estimate (log intensity, higher = more binding, comparable within an allelic series); in assay [3], 11.7 upbm affinity estimate (log intensity, higher = more binding, comparable within an allelic series); in [4] it was 12.6 upbm affinity estimate (log intensity, higher = more binding, comparable within an allelic series); in assay [5], 12.6 upbm affinity estimate (log intensity, higher = more binding, comparable within an allelic series); in [6], 11.6 upbm affinity estimate (log intensity, higher = more binding, comparable within an allelic series). For the same sequence, in assay [7], the binding signal is 11 upbm affinity estimate (log intensity, higher = more binding, comparable within an allelic series).

As to ATTAAATA, the binding signal in assay [1] is 10.1 upbm affinity estimate (log intensity, higher = more binding, comparable within an allelic series); in [8], 11.7 upbm affinity estimate (log intensity, higher = more binding, comparable within an allelic series); in [9] it was 11.1 upbm affinity estimate (log intensity, higher = more binding, comparable within an allelic series); in assay [10] it was 10 upbm affinity estimate (log intensity, higher = more binding, comparable within an allelic series); in assay [3] it was 11.7 upbm affinity estimate (log intensity, higher = more binding, comparable within an allelic series); in assay [11], 8.66 upbm affinity estimate (log intensity, higher = more binding, comparable within an allelic series). In addition, the binding signal in assay [5] is 12.5 upbm affinity estimate (log intensity, higher = more binding, comparable within an allelic series); in [12], 10.8 upbm affinity estimate (log intensity, higher = more binding, comparable within an allelic series); in [13], 11.1 upbm affinity estimate (log intensity, higher = more binding, comparable within an allelic series); in assay [6] it was 11.5 upbm affinity estimate (log intensity, higher = more binding, comparable within an allelic series); in assay [7], 11.1 upbm affinity estimate (log intensity, higher = more binding, comparable within an allelic series); in assay [14], 11 upbm affinity estimate (log intensity, higher = more binding, comparable within an allelic series). Further, in [15], the binding signal was 8.86 upbm affinity estimate (log intensity, higher = more binding, comparable within an allelic series).

In the case of CTCACGGC, the binding signal is 8.44 upbm affinity estimate (log intensity, higher = more binding, comparable within an allelic series) in [1]; 10 upbm affinity estimate (log intensity, higher = more binding, comparable within an allelic series) in assay [16]; 8.41 upbm affinity estimate (log intensity, higher = more binding, comparable within an allelic series) in assay [3]; 9.58 upbm affinity estimate (log intensity, higher = more binding, comparable within an allelic series) in [17]; 7.72 upbm affinity estimate (log intensity, higher = more binding, comparable within an allelic series) in assay [11]; 10 upbm affinity estimate (log intensity, higher = more binding, comparable within an allelic series) in assay [18]. Moreover, the binding signal was 9.43 upbm affinity estimate (log intensity, higher = more binding, comparable within an allelic series) in [19]; 7.47 upbm affinity estimate (log intensity, higher = more binding, comparable within an allelic series) in [20]; 7.78 upbm affinity estimate (log intensity, higher = more binding, comparable within an allelic series) in [21]; 8.46 upbm affinity estimate (log intensity, higher = more binding, comparable within an allelic series) in [6]; 7.81 upbm affinity estimate (log intensity, higher = more binding, comparable within an allelic series) in assay [22]; 9.43 upbm affinity estimate (log intensity, higher = more binding, comparable within an allelic series) in [23]. In assay [15], the binding signal is 7.72 upbm affinity estimate (log intensity, higher = more binding, comparable within an allelic series).

CAGAAGCC: the binding signal in assay [1] was 8.6 upbm affinity estimate (log intensity, higher = more binding, comparable within an allelic series); in assay [9] it was 9.41 upbm affinity estimate (log intensity, higher = more binding, comparable within an allelic series); in assay [3], 8.72 upbm affinity estimate (log intensity, higher = more binding, comparable within an allelic series); in [6] it was 8.73 upbm affinity estimate (log intensity, higher = more binding, comparable within an allelic series); in assay [24], 9.47 upbm affinity estimate (log intensity, higher = more binding, comparable within an allelic series).

Turning to CCCCCAGA, the binding signal is 8.56 upbm affinity estimate (log intensity, higher = more binding, comparable within an allelic series) in assay [1]; 9.67 upbm affinity estimate (log intensity, higher = more binding, comparable within an allelic series) in assay [2]; 8.41 upbm affinity estimate (log intensity, higher = more binding, comparable within an allelic series) in [3]; 9.59 upbm affinity estimate (log intensity, higher = more binding, comparable within an allelic series) in assay [4]; 9.69 upbm affinity estimate (log intensity, higher = more binding, comparable within an allelic series) in assay [5]; 8.47 upbm affinity estimate (log intensity, higher = more binding, comparable within an allelic series) in assay [6]. Also, the binding signal in assay [7] is 9.54 upbm affinity estimate (log intensity, higher = more binding, comparable within an allelic series).

Take ACCGGCAG: the binding signal in [1] is 8.5 upbm affinity estimate (log intensity, higher = more binding, comparable within an allelic series); in assay [9], 9.27 upbm affinity estimate (log intensity, higher = more binding, comparable within an allelic series); in [3], 8.43 upbm affinity estimate (log intensity, higher = more binding, comparable within an allelic series); in assay [17], 9.63 upbm affinity estimate (log intensity, higher = more binding, comparable within an allelic series); in [25], 9.44 upbm affinity estimate (log intensity, higher = more binding, comparable within an allelic series); in assay [26], 9.57 upbm affinity estimate (log intensity, higher = more binding, comparable within an allelic series). Moreover, the binding signal in assay [19] is 9.62 upbm affinity estimate (log intensity, higher = more binding, comparable within an allelic series); in assay [27] it was 9.67 upbm affinity estimate (log intensity, higher = more binding, comparable within an allelic series); in assay [6], 8.48 upbm affinity estimate (log intensity, higher = more binding, comparable within an allelic series); in assay [23] it was 9.59 upbm affinity estimate (log intensity, higher = more binding, comparable within an allelic series); in assay [24], 9.41 upbm affinity estimate (log intensity, higher = more binding, comparable within an allelic series).

On to CGTGAAGC, for which the binding signal is 8.57 upbm affinity estimate (log intensity, higher = more binding, comparable within an allelic series) in assay [1]; 10 upbm affinity estimate (log intensity, higher = more binding, comparable within an allelic series) in assay [16]; 9.08 upbm affinity estimate (log intensity, higher = more binding, comparable within an allelic series) in [10]; 8.56 upbm affinity estimate (log intensity, higher = more binding, comparable within an allelic series) in assay [3]; 9.57 upbm affinity estimate (log intensity, higher = more binding, comparable within an allelic series) in [17]; 10 upbm affinity estimate (log intensity, higher = more binding, comparable within an allelic series) in assay [18]. In addition, the binding signal in assay [19] is 9.35 upbm affinity estimate (log intensity, higher = more binding, comparable within an allelic series); in [6], 8.45 upbm affinity estimate (log intensity, higher = more binding, comparable within an allelic series); in assay [23], 9.38 upbm affinity estimate (log intensity, higher = more binding, comparable within an allelic series); in assay [28], 8.9 upbm affinity estimate (log intensity, higher = more binding, comparable within an allelic series).

Turning to CCCAGGCC, the binding signal in [1] was 8.39 upbm affinity estimate (log intensity, higher = more binding, comparable within an allelic series); in assay [2], 9.5 upbm affinity estimate (log intensity, higher = more binding, comparable within an allelic series); in assay [3] it was 8.27 upbm affinity estimate (log intensity, higher = more binding, comparable within an allelic series); in assay [4] it was 9.64 upbm affinity estimate (log intensity, higher = more binding, comparable within an allelic series); in assay [29], 6.55 upbm affinity estimate (log intensity, higher = more binding, comparable within an allelic series); in assay [5], 9.51 upbm affinity estimate (log intensity, higher = more binding, comparable within an allelic series). Further, the binding signal is 6.47 upbm affinity estimate (log intensity, higher = more binding, comparable within an allelic series) in assay [30]; 8.29 upbm affinity estimate (log intensity, higher = more binding, comparable within an allelic series) in [6]; 9.62 upbm affinity estimate (log intensity, higher = more binding, comparable within an allelic series) in assay [7]; 6.28 upbm affinity estimate (log intensity, higher = more binding, comparable within an allelic series) in assay [31].

(Values after paper PMC11006913.)
